Experimental data reported in the supplement of paper PMC6555819.

Key:
Experiment in all cases: PBM binding z-score (relative to random genomic background probes); higher = stronger binding; sequences stand for … in GC…GCGATTGACAGCGTAGAATGAAGG
[1] = tested on: RARb homodimer (NR concentration 270 nM)
Summary of the method: (§1)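 Probes were double-stranded and carried 34-nt variable regions with direct-repeat seeds, single-nucleotide variants, half-site ablations and random human genomic background sequences, printed on custom Agilent 4×180K protein-binding microarrays. Arrays were incubated 1 h with ligand-free nuclear receptor dimers in PBS pH 7.4, 2% milk, 0.02% Triton X-100, 1 mM DTT, 0.2 mg/mL BSA and 0.4 mg/ml salmon testes DNA. Antibodies against each partner (one per run) detected binding, and scanned fluorescence was regression-normalized. Binding z-scores use the random background probes as reference.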

[2] = tested on: RARg:RXRa (NR concentration 270 nM, RXRa partner concentration 90 nM)
Summary of the method: as §1

[3] = tested on: RARg homodimer (NR concentration 270 nM)
Summary of the method: as §1

[4] = tested on: RXRa DBDmut IVT, anti-RXR (DBD mutation: RXRa K156A/R161A, NR concentration 90 nM)
Summary of the method: as §1

[5] = tested on: RXRa homodimer (NR concentration 180 nM)
Summary of the method: as §1

[6] = tested on: THRa:RXRa (NR concentration 90 nM, RXRa partner concentration 90 nM)
Summary of the method: as §1

[7] = tested on: THRa homodimer (NR concentration 90 nM)
Summary of the method: as §1

[8] = tested on: VDR homodimer (NR concentration 270 nM)
Summary of the method: as §1

Sequence | PBM binding z-score [1] | PBM binding z-score [2] | PBM binding z-score [3] | PBM binding z-score [4] | PBM binding z-score [5] | PBM binding z-score [6] | PBM binding z-score [7] | PBM binding z-score [8]
CTCAAAAGGTCGGTTGAGGTGAGTATACGGATAA | 2.58 | 2.78 | 2.85 | 0.765 | 2.66 | 5.22 | 1.15 | 0.384
TCATATAGGTAATACAGGTGACAGTCGGCATCTA | 0.657 | 0.874 | 0.762 | 1.5 | 1.08 | 0.809 | 0.0912 | -0.0475
AATACAGGGTCATCGTAGGCCAGAATACGCACAG | 3.68 | 5.69 | 5.13 | 3.5 | 6.42 | 4.4 | 1.5 | 3.25
GCTGCTAGGTCACGTTGGTCAGCTAACGGGTACG | 3.68 | 4.37 | 5.6 | 1.5 | 3.09 | 3.38 | 1.79 | 0.836
CCGCCTGGGGCAGAAAGGTTACCATACCATCCGG | 2.37 | 1.47 | 1.32 | -0.959 | 1.55 | 1.03 | -0.231 | 0.052
TGAATGAGGTTAAGGATCAGGGAACGTGGCGTCG | 0.892 | 1.97 | 1.38 | 0.394 | 2.62 | 2.49 | 0.88 | 0.15
CCTGCTAGGTAAATGGTCAGCTAAAGCAGCTCGC | -0.0242 | -0.351 | -0.323 | -0.0563 | -0.478 | -0.113 | -0.416 | -0.618
TATACAGGGTCAAAGCCCAGAGTACGAATGTCGA | 2.97 | 5.26 | 4.63 | 3.03 | 5.9 | 3.23 | 0.46 | 2.85
ATCTCTAGGTAAAGATAGCTCAGTGAATGCAAAT | -0.409 | 0.141 | 0.459 | -0.409 | -0.19 | -0.00233 | -0.226 | -0.379
CAACCTAGGTCAGGGCCAGTATAGGAGGAACGTT | 2.7 | 3.49 | 4.18 | 0.0707 | 2.07 | 2.12 | 0.435 | -0.128
TCTGCTAGGCCAACGATGGTCAGCTAATCTGCTA | 0.00128 | -0.269 | 0.329 | -0.26 | -0.518 | -0.441 | -1.26 | -1.49
ATATGTAGGTTACATCCGGGCCATTCAGGCTATG | 0.788 | 1.35 | 0.995 | 0.497 | 0.936 | 2.04 | 0.851 | 0.406
TCATATAGGTAAATGCTGGGTGAAAGTCCGATCT | 0.617 | 0.24 | 0.16 | 1.48 | 0.693 | 0.785 | 0.692 | 0.384
CCTCGGAGGACAACAGGAGCTCAGAGCTGCCAGA | -0.211 | 0.18 | 0.813 | 0.0828 | -0.62 | 0.178 | -0.484 | -0.365
GCTCGGAGGACAAGGTCAGACCTTTGTCCGTAGA | 3.1 | 3.68 | 3.51 | 0.424 | 3.12 | 2.94 | 1.47 | 0.924
CCTTACGGGTCACGAAGTTATAGCACGACGAGCG | 3.14 | 5.21 | 4.74 | 1.29 | 5.71 | 2.87 | 0.0516 | 0.721
CCTTACGGTTCACTCCAGGTTATAGCATCGGAGT | 1.62 | 1.48 | 0.86 | 3.44 | 1.89 | 4.66 | 1.33 | 3.65
ATATGTAGGTTATCGGGTGATTCAGTTTGCGCAT | 1.27 | 0.897 | 0.751 | 0.935 | 1.26 | 1.27 | 1.49 | 0.83
TAGCCTAGGTCAGATTGGGCCAGTATACGCTATA | 2.06 | 2.79 | 3.72 | -0.225 | 1.25 | 3.56 | -0.0542 | -0.257
ACTATTAGTTGACTTAGGGCAACCGCTACGACGC | 0.908 | 0.58 | 0.586 | 0.636 | 0.331 | 1.39 | 0.625 | 0.173
CGTCCAAGGTCAGAGCGGTCAGTGAATGCCGAGT | 4.33 | 5.22 | 6.15 | 2.61 | 3.84 | 3.6 | 1.54 | 2.42
TCTCGGAAGACACGAAAGGTCAGAGCTCGACATC | 4.18 | 4.01 | 4.27 | 1.06 | 4.27 | 2.58 | 0.266 | 0.21
CGACCTAGGTCATTGACAGGACAGTGAATAGTAA | 3.01 | 5.2 | 4.67 | 2.83 | 3.09 | 3.2 | 0.892 | 1.47
AGAATGAGGTTATACGCAGATCAGGGAAGAAAGT | 0.779 | 1.67 | 0.985 | 1.47 | 2.3 | 2.22 | 0.465 | 0.945
CGTCCAAGGTCAAGGTCAGTAAAAGAGACTCGAA | 4.79 | 6.66 | 7.87 | 3.57 | 6.53 | 4 | 3.52 | 3.34
CAAACTAGGTCACAGAGGTCAAAGTGCGTGCGTA | 5.64 | 7.46 | 7.84 | 3.65 | 7.66 | 4.92 | 3.02 | 6.01

Sequence | PBM binding z-score [1] | PBM binding z-score [2] | PBM binding z-score [3] | PBM binding z-score [4] | PBM binding z-score [5] | PBM binding z-score [6] | PBM binding z-score [7] | PBM binding z-score [8]
CTAGAAAGGTCGGTTGAGGTGAGTATACGGATAA | 2.53 | 2.76 | 2.97 | 1.01 | 2.5 | 4.81 | 1.71 | 1.05
ATATGTAGGTTAGCTGGGGTCATTAAGACTAGGC | 3.6 | 3.87 | 3.03 | 1.83 | 5.15 | 5.26 | 3 | 4.98
ACTAGCAGGCCAAGTTTGGGTCTCTCAAACAAAG | 0.00651 | -0.231 | -0.0296 | -0.0597 | -0.754 | -0.042 | -0.533 | -0.181
CAAACTATGTCACGAAAGGTCAAAGTCGAATGAC | 5.15 | 6.02 | 5.58 | 1.55 | 6.73 | 4.49 | 1.4 | 2.8
ATCTCTAGGTAAAGATTGTTCAGTGAATGCAAAT | 0.0182 | -0.0248 | 0.361 | 0.286 | -0.291 | 0.472 | 0.375 | 0.0196
ATCTCTAGGTAACCAAATTCAGTGAATGCCGAAC | 0.339 | 0.22 | 0.428 | 0.324 | 0.301 | 0.659 | 0.778 | 0.572
GTACCAAGGTGAGTAGGTCGTTGATGAGTAGGCG | 1.15 | 0.89 | 0.657 | -0.673 | 0.551 | 0.995 | 0.258 | 0.112
AATACAGGGTCAGTAGGCCAGAGTAGGTACGAAT | 3.07 | 4.31 | 4.31 | 1.86 | 3.73 | 2.38 | 0.554 | 1.72
GCTTACGGGTCAAAGGTTCTAGCATGAATAGAAT | 2.69 | 5.33 | 4.79 | 2.09 | 7.13 | 2.7 | -0.332 | 1.55
CGTCCAAGGTCAAATGTCAGTGAAGAGATGACGG | 4.41 | 6.58 | 7.15 | 3.82 | 6.77 | 4 | 2.21 | 2.75
GCGGCTAGGTCAGGTTGGTCAGCTAACGGGTACG | 2.8 | 2.47 | 3.36 | 0.271 | 1.07 | 1.85 | 0.788 | 0.247
AGAATGAGGTTATGATCAGGGAAACAGAATACAT | 0.715 | 1.74 | 1.11 | 1.02 | 2.16 | 2.44 | 0.714 | 0.317
AGTCAAAGTTCAGGACGAGGTAACGGAAAGCACG | 3.17 | 4.69 | 4.86 | 2.73 | 2.96 | 3.79 | 1.74 | 1.79
CCAGACAGGTGATAAGGTAACTCAGCCTCGATTA | 0.435 | 0.392 | 0.586 | 0.284 | 0.276 | 1.77 | 1.72 | 0.103
ATCGAAAGGTCGTGAGGTGAGTAAACAGAAAGGC | 2.71 | 4.68 | 4.11 | 1.25 | 4.91 | 3.31 | 1.1 | 0.838
ATATGTAGGTTAGCTGGGGTCGTTCAGACTAGGC | 1.8 | 1.66 | 1.15 | 1.08 | 2.37 | 4.63 | 1.18 | 2.29
CCTACTGGGCCAATCAGAGGTCATTGATCATATG | 4.14 | 4.56 | 3.26 | 0.861 | 3.82 | 3.13 | 1.38 | 3.81
ATCTCTAGGCAAGACTCAGTTCAGTGAAGAACGC | 0.298 | -0.279 | 0.0763 | 0.109 | -0.365 | 0.205 | 0.122 | 1.01
CCAGACAAGTGAGAAGGTAACTCAGCCTCGATTA | 0.174 | 0.0341 | 0.205 | 0.366 | 0.108 | 0.152 | 0.461 | 0.281
CTTCAAAGTTCAAGGTAACGTAACAGAAAGCAGC | 3.62 | 5.19 | 6.14 | 4.34 | 4.62 | 2.96 | 1.34 | 3.44
ATCTCTAGGTACCAAGTTCAGTGAAAGAGAGGAC | 1.51 | 0.686 | 0.865 | 1.27 | 0.546 | 0.926 | 0.692 | 2.26
TCATATAGGAAAAGGTGAAAGTCGAACGATATGA | 1.17 | 1.38 | 1.12 | 1.03 | 1.86 | 0.964 | -0.616 | 0.135
ATCTCTAGGGAACAAGTTCAGTGAAAGAGAGGAC | 1.49 | 0.977 | 1.13 | 0.71 | 0.649 | 0.823 | 0.263 | 2.43
TCTTGTAGATCAACCAGGTTAAGAAAGCCTGAGT | 0.615 | 0.0614 | -0.146 | 0.718 | 0.38 | 0.777 | 0.123 | 0.207
CAAACTATGTCACCGGAAGGTCAAAGTCCGCATG | 4.63 | 5.37 | 4.06 | 1.32 | 4.15 | 3.11 | 1.99 | 2.33
AATACAGGGTCATCGTAGGCCCGAGTACGCACAG | 3.43 | 5.52 | 5.24 | 3.34 | 6.9 | 3.72 | 1.41 | 3.29
